Reference: PubChem BioAssay (NCI)
Compounds without any hit were thinned out: in the full panel of roughly 83,000, 20% have a hit.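 The test compound was applied at a single concentration to cells in 96-well plates for 48 hours, and percent growth was recorded.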 Calls of active or inactive are those of the source. How the source made its calls: active means growth percent below 10; inactive means the rest.

Tests used:
Experiment in all cases: NCI-60 one-dose screen, 48 h (100 = growth as untreated, 0 = no growth, -100 = all killed)
Settings in all cases: 10 µM unless noted
EKVX NSCLC = tested on: EKVX NSCLC
SN12C renal = tested on: SN12C renal
UO-31 renal = tested on: UO-31 renal
ACHN renal = tested on: ACHN renal
CAKI-1 renal = tested on: CAKI-1 renal
A498 renal = tested on: A498 renal
CCRF-CEM leukemia = tested on: CCRF-CEM leukemia
MOLT-4 leukemia = tested on: MOLT-4 leukemia
SR leukemia = tested on: SR leukemia
RPMI-8226 leukemia = tested on: RPMI-8226 leukemia
OVCAR-8 ovarian = tested on: OVCAR-8 ovarian
OVCAR-5 ovarian = tested on: OVCAR-5 ovarian
OVCAR-4 ovarian = tested on: OVCAR-4 ovarian
IGROV1 ovarian = tested on: IGROV1 ovarian
OVCAR-3 ovarian = tested on: OVCAR-3 ovarian
HS 578T breast = tested on: HS 578T breast
T-47D breast = tested on: T-47D breast
NCI/ADR-RES ovarian = tested on: NCI/ADR-RES ovarian
SK-OV-3 ovarian = tested on: SK-OV-3 ovarian

Measured: growth

COc1cccc(NC2=CC(=O)C(C)=C(C)C2=O)c1
active: OVCAR-4 ovarian -1.68% | OVCAR-3 ovarian 0.294%
inactive: EKVX NSCLC 36.7% | SN12C renal 80.5% | UO-31 renal 86% | ACHN renal 70.9% | CAKI-1 renal 93% | A498 renal 67.2% | CCRF-CEM leukemia 15.8% | MOLT-4 leukemia 17.9% | SR leukemia 23.2% | RPMI-8226 leukemia 17.5% | OVCAR-8 ovarian 16.9% | OVCAR-5 ovarian 101% | IGROV1 ovarian 40% | HS 578T breast 112% | T-47D breast 47.7%

c1ccc2c(NCCCn3ccnc3)c3oc4ccccc4c3nc2c1
active: EKVX NSCLC 3.11% | SN12C renal -10.8% | UO-31 renal 0.573% | ACHN renal -7.51% | CAKI-1 renal -8.49% | A498 renal -18.2% | MOLT-4 leukemia -3.87% | SR leukemia -2.89% | RPMI-8226 leukemia -25.4% | OVCAR-8 ovarian -16.9% | OVCAR-5 ovarian 1.5% | OVCAR-4 ovarian -10.6% | IGROV1 ovarian -6.93% | OVCAR-3 ovarian 5.25% | NCI/ADR-RES ovarian 2.5%
inactive: CCRF-CEM leukemia 15% | HS 578T breast 19.7% | T-47D breast 17%

CCOC(=O)c1sc(N)c(C(=O)OCC)c1C
active: T-47D breast 7.83%
inactive: EKVX NSCLC 25.9% | SN12C renal 54.9% | UO-31 renal 31.3% | ACHN renal 52.9% | CAKI-1 renal 39.1% | A498 renal 13.4% | CCRF-CEM leukemia 42% | MOLT-4 leukemia 26.5% | SR leukemia 47.2% | RPMI-8226 leukemia 42.3% | OVCAR-8 ovarian 65.1% | OVCAR-5 ovarian 67.6% | OVCAR-4 ovarian 62% | IGROV1 ovarian 56.9% | OVCAR-3 ovarian 70.5% | HS 578T breast 30.9%

CN(C)CCCNc1c2ccc(Cl)cc2nc2c1oc1ccc(Cl)cc12
active: SN12C renal -74.4% | ACHN renal -96.8% | CAKI-1 renal -85% | CCRF-CEM leukemia 2.17% | MOLT-4 leukemia -4.89% | SR leukemia -12.3% | RPMI-8226 leukemia -27.2% | OVCAR-8 ovarian -78.6% | OVCAR-5 ovarian -7.04% | OVCAR-4 ovarian 0.544% | IGROV1 ovarian -64.3% | OVCAR-3 ovarian -52.6% | NCI/ADR-RES ovarian 2.92%
inactive: EKVX NSCLC 44.4% | UO-31 renal 45.2% | A498 renal 37.9% | HS 578T breast 60.9% | T-47D breast 84.4%

C[C@@H](Nc1c(C#N)cnc2ccc(-c3cnc(N)nc3)cc12)c1ccccc1
inactive: SN12C renal 11.8% | CCRF-CEM leukemia 14% | OVCAR-8 ovarian 17.1% | OVCAR-5 ovarian 20.9% | NCI/ADR-RES ovarian 22.5%
active: EKVX NSCLC 4.11% | UO-31 renal 4.65% | ACHN renal 6.57% | CAKI-1 renal 1.83% | A498 renal -37.8% | MOLT-4 leukemia 0.24% | SR leukemia 7.92% | RPMI-8226 leukemia -26.9% | OVCAR-4 ovarian 4.34% | SK-OV-3 ovarian -2.04% | IGROV1 ovarian -32.6% | HS 578T breast -13.6% | T-47D breast 3.05%

CC1=C(C)C(=O)C(Nc2ccccc2)=C(Cl)C1=O
active: CCRF-CEM leukemia 5.28% | OVCAR-4 ovarian -97.9% | IGROV1 ovarian 9.69% | T-47D breast -38.9%
inactive: EKVX NSCLC 55.2% | SN12C renal 91.1% | UO-31 renal 98.8% | ACHN renal 100% | CAKI-1 renal 96.1% | A498 renal 91.2% | MOLT-4 leukemia 12.7% | SR leukemia 62.9% | RPMI-8226 leukemia 53.6% | OVCAR-8 ovarian 94.9% | OVCAR-5 ovarian 104% | OVCAR-3 ovarian 102% | HS 578T breast 101%

CS(=O)(=O)c1ccc(-c2nc3ccccn3c2-c2nc3ccc([N+](=O)[O-])cc3[nH]2)cc1
inactive: EKVX NSCLC 91% | SN12C renal 94.8% | UO-31 renal 77.7% | ACHN renal 88.6% | CAKI-1 renal 86.2% | A498 renal 87.5% | CCRF-CEM leukemia 101% | MOLT-4 leukemia 90.3% | SR leukemia 95.2% | RPMI-8226 leukemia 95.1% | OVCAR-8 ovarian 94.5% | OVCAR-5 ovarian 97.8% | OVCAR-4 ovarian 93.2% | SK-OV-3 ovarian 107% | IGROV1 ovarian 81% | OVCAR-3 ovarian 110% | HS 578T breast 99.7% | NCI/ADR-RES ovarian 92.2% | T-47D breast 91.2%

O=C1Nc2cc(Cl)ccc2/C1=C\c1ccc(OCc2ccc([N+](=O)[O-])cc2)cc1
inactive: EKVX NSCLC 82.5% | SN12C renal 79.5% | UO-31 renal 50.7% | ACHN renal 43% | CAKI-1 renal 64.6% | A498 renal 81% | MOLT-4 leukemia 97.4% | SR leukemia 87.5% | RPMI-8226 leukemia 55.6% | OVCAR-8 ovarian 78.8% | OVCAR-5 ovarian 93.3% | OVCAR-4 ovarian 43.6% | OVCAR-3 ovarian 87.8% | HS 578T breast 60.9% | NCI/ADR-RES ovarian 73.3% | T-47D breast 51.9%
active: CCRF-CEM leukemia 5.4%

Cc1cccc2sc(/N=C(\N)C(Cl)(Cl)Cl)nc12
inactive: EKVX NSCLC 71% | SN12C renal 110% | UO-31 renal 90.5% | ACHN renal 98.4% | CAKI-1 renal 85.3% | A498 renal 92.7% | CCRF-CEM leukemia 107% | MOLT-4 leukemia 103% | SR leukemia 100% | RPMI-8226 leukemia 105% | OVCAR-8 ovarian 102% | OVCAR-5 ovarian 119% | OVCAR-4 ovarian 97.4% | SK-OV-3 ovarian 101% | IGROV1 ovarian 98.3% | OVCAR-3 ovarian 115% | HS 578T breast 97.1% | NCI/ADR-RES ovarian 108% | T-47D breast 74.8%

N#Cc1c(-c2ccc(Cl)cc2)nc(SCc2ccccc2)nc1N1CCNCC1
active: SR leukemia -24.8%
inactive: EKVX NSCLC 71.6% | SN12C renal 54.9% | UO-31 renal 53% | ACHN renal 47.8% | CAKI-1 renal 53.1% | A498 renal 79.7% | CCRF-CEM leukemia 45.9% | MOLT-4 leukemia 52.7% | RPMI-8226 leukemia 23% | OVCAR-8 ovarian 65.6% | OVCAR-5 ovarian 92.1% | OVCAR-4 ovarian 85.2% | IGROV1 ovarian 46.9% | OVCAR-3 ovarian 50% | HS 578T breast 91.1% | T-47D breast 65.6%

OC1CCN(CCCOc2c3ccc(Cl)cc3nc3c2oc2ccccc23)CC1
active: EKVX NSCLC -43.4% | SN12C renal 6.58% | UO-31 renal -52.1% | ACHN renal -50.1% | CAKI-1 renal -3.51% | A498 renal -91.3% | CCRF-CEM leukemia 2.24% | MOLT-4 leukemia -21.5% | SR leukemia -38.5% | RPMI-8226 leukemia -15.1% | OVCAR-8 ovarian 3.92% | OVCAR-5 ovarian -4.92% | OVCAR-4 ovarian 1.3% | SK-OV-3 ovarian 7.92% | IGROV1 ovarian -18% | OVCAR-3 ovarian 0.661% | HS 578T breast -6.78% | NCI/ADR-RES ovarian 6.48%
inactive: T-47D breast 11%

COc1ccc(-c2nn3c(-c4ccccc4F)nnc3s2)cc1
inactive: EKVX NSCLC 70% | SN12C renal 58.2% | UO-31 renal 65% | ACHN renal 78.1% | CAKI-1 renal 50.7% | A498 renal 16.4% | CCRF-CEM leukemia 58.5% | MOLT-4 leukemia 35.1% | SR leukemia 15.4% | RPMI-8226 leukemia 58% | OVCAR-8 ovarian 68.3% | OVCAR-5 ovarian 81.2% | OVCAR-4 ovarian 82% | SK-OV-3 ovarian 84% | OVCAR-3 ovarian 49.6% | HS 578T breast 74.2% | NCI/ADR-RES ovarian 21.3% | T-47D breast 46%

Clc1ccc2c(NCCCN3CCOCC3)c3oc4ccccc4c3nc2c1
active: SR leukemia 8.11%
inactive: EKVX NSCLC 62.6% | SN12C renal 29.9% | UO-31 renal 40.1% | ACHN renal 19.3% | CAKI-1 renal 30.4% | A498 renal 33.7% | CCRF-CEM leukemia 32.8% | MOLT-4 leukemia 10.6% | RPMI-8226 leukemia 23.2% | OVCAR-8 ovarian 32.5% | OVCAR-5 ovarian 39.6% | OVCAR-4 ovarian 64.8% | SK-OV-3 ovarian 97.6% | IGROV1 ovarian 25.8% | OVCAR-3 ovarian 74.2% | HS 578T breast 58.2% | NCI/ADR-RES ovarian 44.2% | T-47D breast 76.5%

O=C(CN1C(=O)/C(=C/c2ccccc2)SC1=S)N1CCOCC1
inactive: EKVX NSCLC 96.3% | SN12C renal 94.7% | UO-31 renal 71.4% | ACHN renal 77.9% | CAKI-1 renal 93.7% | A498 renal 112% | CCRF-CEM leukemia 88% | MOLT-4 leukemia 99.1% | SR leukemia 85.8% | RPMI-8226 leukemia 89.6% | OVCAR-8 ovarian 102% | OVCAR-5 ovarian 97.6% | OVCAR-4 ovarian 109% | SK-OV-3 ovarian 95.4% | HS 578T breast 106% | NCI/ADR-RES ovarian 106% | T-47D breast 77.9%

OC1CCN(CCCOc2c3ccccc3nc3c2oc2ccccc23)CC1
active: EKVX NSCLC -13.7% | SN12C renal -1.2% | UO-31 renal -34.4% | ACHN renal -39% | CAKI-1 renal -36.7% | A498 renal -78.8% | CCRF-CEM leukemia 6.02% | MOLT-4 leukemia 3.82% | SR leukemia -3.77% | RPMI-8226 leukemia -24% | OVCAR-8 ovarian -44.9% | OVCAR-5 ovarian -8.63% | OVCAR-4 ovarian 4.9% | SK-OV-3 ovarian -10.8% | OVCAR-3 ovarian -18.7% | HS 578T breast 8.94% | NCI/ADR-RES ovarian -17.9% | T-47D breast 1.32%

C=CCSc1ccc2c(c1)C(N1CCNCC1)=Nc1ccccc1O2
inactive: EKVX NSCLC 79.7% [8.25 µM] | SN12C renal 77.3% [8.25 µM] | UO-31 renal 62.1% [8.25 µM] | ACHN renal 70.3% [8.25 µM] | CAKI-1 renal 58.8% [8.25 µM] | A498 renal 75.1% [8.25 µM] | CCRF-CEM leukemia 66.6% [8.25 µM] | MOLT-4 leukemia 49.9% [8.25 µM] | SR leukemia 14.4% [8.25 µM] | RPMI-8226 leukemia 63.2% [8.25 µM] | OVCAR-8 ovarian 92.5% [8.25 µM] | OVCAR-5 ovarian 85.4% [8.25 µM] | OVCAR-4 ovarian 83.1% [8.25 µM] | SK-OV-3 ovarian 88.2% [8.25 µM] | IGROV1 ovarian 63.1% [8.25 µM] | HS 578T breast 72.1% [8.25 µM] | NCI/ADR-RES ovarian 87.9% [8.25 µM] | T-47D breast 71.3% [8.25 µM]

[Cl][Ru].c1ccc(-c2cc(-c3ccccn3)nc(-c3ccccn3)c2)cc1.c1ccc(-c2ccnc3c2ccc2c(-c4ccccc4)ccnc23)cc1
active: SN12C renal -22.5% | ACHN renal 6% | CAKI-1 renal -6.38% | A498 renal -20.2% | CCRF-CEM leukemia 0.187% | MOLT-4 leukemia -16.8% | SR leukemia -40.3% | RPMI-8226 leukemia -41.8% | OVCAR-8 ovarian -65.5% | SK-OV-3 ovarian -12.1% | IGROV1 ovarian -59.2% | OVCAR-3 ovarian -64.2% | HS 578T breast -15.1% | T-47D breast -11.4%
inactive: EKVX NSCLC 25.9% | UO-31 renal 63.9% | OVCAR-5 ovarian 18.3% | OVCAR-4 ovarian 15.6%
